# Laboratory results taken from PubChem BioAssay.
# Results filed as inconclusive are left out. For some assays here: Measured potencies and affinities stand elsewhere. Activity calls are given as the source filed them. Unless noted, no rule for the calls is given here.
# What was measured:
# [1] = target: ATP-dependent translocase ABCB1 (Homo sapiens) (UniProt P08183); test: P-glycoprotein substrate transport blockade – cell-based (AID 377; in the data active = fluorescence slope change above about 50%); details: MDR1-expressing cells, fluorescent substrate accumulation slope; stronger effect = higher value; concentration not given here
# [2] = blockers of polyQ-driven CASP3 activation – cell-based (AID 1583); details: polyglutamine-induced caspase-3 activation, cell assay; stronger effect = higher value;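 tested at 10 µM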
# [3] = yeast 75Q aggregation reduction – 75Q-TubU reporter (AID 1593); details: Yeast 75Q polyglutamine aggregation reporter
# [4] = restoration of touch response, mutant HTT neurons – whole organism, C. elegans mechanosensory neurons, N-terminal huntingtin (AID 1599); details: C. elegans polyQ-huntingtin mechanosensory neurons, stronger effect = higher value
# [5] = blockers of cytochrome c efflux from mitochondria – biochemical, purified mitochondria (AID 1603); details: stronger effect = lower value;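 also: mouse liver mitochondria challenged with calcium chloride; signal normalized to the plate average as 100%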
# [6] = polyglutamine aggregate formation blockers (AID 1604); details: polyglutamine-induced protein aggregation inhibition assay; stronger effect = higher value; tested at 2.5 µM
# [7] = glutamate transport activators, MN-1 cells, MN-1 cell line (AID 1612); details: MN-1 motor neuron cells, stronger effect = higher value;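 also: tested at 1 µM final; 0% = mean of DMSO vehicle wells on each plate; positive means more glutamate uptake than control and negative means less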
# [8] = GFP-Q80 aggregate reduction, neuronal-like cells, cell-based, NGF-treated PC12, GFPQ80 (AID 1614); details: PC12 NGF-treated GFP-polyQ80 inclusion reduction;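 also: lower means fewer inclusions and 0 means no inclusions at all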
# [9] = 75Q-TubH aggregate inhibition, S. cerevisiae, yeast (AID 1616); details: S. cerevisiae 75Q-TubH polyglutamine aggregation suppression; stronger effect = higher value
# [10] = compounds altering viability of human ES cells (AID 493140); details: human embryonic stem cell survival screen; stronger effect = higher value;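 also: cells exposed to compounds for four days before counting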
# Chain of ATP-dependent translocase ABCB1 (Homo sapiens) (P08183 whole entry, looked up): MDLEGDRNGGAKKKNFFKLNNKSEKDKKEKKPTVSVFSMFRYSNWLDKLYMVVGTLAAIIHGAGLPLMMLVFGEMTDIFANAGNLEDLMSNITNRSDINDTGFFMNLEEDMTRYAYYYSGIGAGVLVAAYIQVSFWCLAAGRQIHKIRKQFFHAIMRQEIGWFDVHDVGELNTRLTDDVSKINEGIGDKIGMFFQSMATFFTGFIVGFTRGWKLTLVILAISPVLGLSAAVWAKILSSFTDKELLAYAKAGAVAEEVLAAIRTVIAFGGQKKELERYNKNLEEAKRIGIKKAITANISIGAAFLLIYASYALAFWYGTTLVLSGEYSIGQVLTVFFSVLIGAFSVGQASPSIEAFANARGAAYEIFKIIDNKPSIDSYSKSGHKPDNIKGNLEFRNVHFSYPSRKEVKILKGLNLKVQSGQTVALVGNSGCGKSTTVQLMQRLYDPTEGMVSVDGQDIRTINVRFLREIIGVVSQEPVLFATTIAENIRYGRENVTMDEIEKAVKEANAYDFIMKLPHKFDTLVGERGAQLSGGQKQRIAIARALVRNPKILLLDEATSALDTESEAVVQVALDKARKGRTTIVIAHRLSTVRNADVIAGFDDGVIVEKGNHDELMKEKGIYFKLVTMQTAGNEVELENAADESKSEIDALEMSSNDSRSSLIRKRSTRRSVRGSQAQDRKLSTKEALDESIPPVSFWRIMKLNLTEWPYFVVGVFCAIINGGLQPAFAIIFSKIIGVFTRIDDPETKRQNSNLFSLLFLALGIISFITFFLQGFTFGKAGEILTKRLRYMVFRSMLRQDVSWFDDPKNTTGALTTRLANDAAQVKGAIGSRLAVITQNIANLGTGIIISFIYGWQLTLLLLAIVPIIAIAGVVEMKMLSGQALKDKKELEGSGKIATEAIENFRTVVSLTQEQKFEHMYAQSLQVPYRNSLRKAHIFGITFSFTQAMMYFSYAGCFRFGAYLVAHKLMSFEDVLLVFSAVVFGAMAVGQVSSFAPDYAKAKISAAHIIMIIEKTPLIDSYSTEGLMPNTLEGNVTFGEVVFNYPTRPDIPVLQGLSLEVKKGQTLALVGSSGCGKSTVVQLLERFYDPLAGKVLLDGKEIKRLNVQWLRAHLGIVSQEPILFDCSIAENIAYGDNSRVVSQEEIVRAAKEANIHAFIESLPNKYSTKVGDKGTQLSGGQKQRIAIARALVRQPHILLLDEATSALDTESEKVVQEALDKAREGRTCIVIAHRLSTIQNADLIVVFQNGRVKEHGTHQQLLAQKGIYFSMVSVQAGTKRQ
SMILES,fluorescence slope change [1],inhibition [2] [%],score [3],rescue above control [4],cytochrome c release ratio [5],inhibition of aggregation [6] [%],glutamate uptake change [7] [%],inclusion score [8],aggregation suppression score [9],survival [10]
Nc1ccc(S(=O)(=O)Nc2ccccn2)cc1,12.6% (inactive),-3.18,1.17,5.7,0.88,24.2,-8.49,2,1.05,9.08 (inactive)
Cc1cc(-c2ccccc2)nnc1NCCN1CCOCC1,–,7.39,1.28,5.33,1.03,66.7,4.73,1,1.11,17.2 (inactive)
CCOC(=O)c1ccc(N)cc1,53.5% (active),-9.37,1.06,-11.4,0.65,53,13.1,1.5,1.18,3.58 (inactive)
Cc1c(NC(C)C)c(=O)n(-c2ccccc2)n1C,–,6.61,1.54,-6.83,1.16,13.7,28.4,2,1.14,7.42 (inactive)
C[N+]12CCC(CC1)C(OC(=O)C(O)(c1ccccc1)c1ccccc1)C2 (stereo unspecified),27.6% (inactive),10.9,1.31,14.7,1.79,73.8,-0.25,2,1.21,4.17 (inactive)
Nc1nc2c(c(=O)[nH]1)N(C=O)C(CNc1ccc(C(=O)N[C@@H](CCC(=O)O)C(=O)O)cc1)CN2 (stereo partly specified),–,16.8,2.89,-4.97,1.12,35,-0.12,1.5,2.31,8.17 (inactive)
CC(N)CCCC(C)(C)O (stereo unspecified),–,23.3,1.12,-5.82,0.68,19.1,-4.36,2,1.46,21.5 (inactive)
CC1(C)S[C@@H]2[C@H](NC(=O)[C@H](N)c3ccccc3)C(=O)N2[C@H]1C(=O)O,–,14.1,1.62,-3.83,1.35,80.3,-16.2,2,1.58,14.2 (inactive)
CC[C@]12CCCN3CCc4c(n(c5ccccc45)C(=O)C1)[C@@H]32,12.1% (inactive),11.5,1.49,15.2,1.06,76,-6.74,2,1.73,2 (inactive)
CO[C@]12C[C@@H](COC(=O)c3cncc(Br)c3)CN(C)[C@@H]1Cc1cn(C)c3cccc2c13,159% (active),2.79,0.99,12.5,0.85,65.4,6.29,2,1.56,7.92 (inactive)
Cc1onc(-c2ccccc2Cl)c1C(=O)N[C@@H]1C(=O)N2[C@@H]1SC(C)(C)[C@@H]2C(=O)O,68% (active),-3.1,1.4,1.76,1.27,77,-4.39,2,1.08,24.6 (inactive)
Cc1c(NC(=O)c2cccnc2)c(=O)n(-c2ccccc2)n1C,25.2% (inactive),13.7,1.39,-0.65,0.9,85.9,-15.2,2,1.3,16.6 (inactive)
Nc1ccc(S(=O)(=O)NC(=O)c2ccccc2)cc1,30% (inactive),20.3,1.2,-4.53,0.95,47.9,-23.6,2,1.16,3 (inactive)
CC(C)(Oc1ccc(Cl)cc1)C(=O)O,21.7% (inactive),17.7,1.27,11.6,1.13,38.2,12.1,2,1.01,4.75 (inactive)
CCN(CC)C(=O)N1CCN(C)CC1,25.5% (inactive),14.8,1.32,-3.55,0.61,85.9,-11.4,2,1.44,18.8 (inactive)
CC1(C)OC(=O)NC1=O,19.4% (inactive),-3.41,1.47,14.1,0.85,33.3,12.7,2,1.01,9.33 (inactive)
OCC(O)CN1CCN(c2ccccc2)CC1 (stereo unspecified),54.1% (active),9.99,1.44,10.9,0.72,68.2,0.23,2,1.04,19.2 (inactive)
Nc1ccc(S(=O)(=O)Nc2nccs2)cc1,–,6.1,1.37,-1.24,0.85,66.2,13.7,2,1.31,23.3 (inactive)
CCCCOc1ccc(CC(=O)NO)cc1,103% (active),-8.34,1.21,-4.19,1.09,43.1,0.25,2,1.14,12.2 (inactive)
CC(=O)Oc1ccc(C(c2ccc(OC(C)=O)cc2)c2ccccn2)cc1,–,10.5,1.05,5.96,1.37,74.4,13,2,1.23,9.25 (inactive)
COc1cc(NS(=O)(=O)c2ccc(N)cc2)nc(OC)n1,–,1.07,1.14,-2.33,0.86,67.5,-20.2,2,1.32,3.33 (inactive)
O=C(O)CCC(=O)c1ccc(-c2ccccc2)cc1,81% (active),1.96,-0.44,4.61,1,18.2,6.02,2,-0.185,32.7 (inactive)
CCCCOc1ccc(OCCCN2CCOCC2)cc1,29.5% (inactive),9.28,1.09,8.67,0.73,65,6.69,2,1.24,2 (inactive)

SMILES,fluorescence slope change [1],inhibition [2] [%],score [3],rescue above control [4],cytochrome c release ratio [5],inhibition of aggregation [6] [%],glutamate uptake change [7] [%],inclusion score [8],aggregation suppression score [9],survival [10]
COc1ccc2c(c1)c(CC(=O)OCC(=O)O)c(C)n2C(=O)c1ccc(Cl)cc1,79% (active),-2.12,0.67,4.6,1.11,77.8,-11,2,0.866,19.2 (inactive)
COc1c2occc2c(OC)c2c(=O)cc(C)oc12,54.2% (active),3.52,0.76,0,1.14,63.2,-7.03,2,0.597,22.1 (inactive)
CC(C)NCC(O)c1ccc2ccccc2c1 (stereo unspecified),–,0.74,1.15,-8.05,0.68,88,6.56,2,0.983,5.67 (inactive)
Cc1ccccc1N1C(=O)c2cc(S(N)(=O)=O)c(Cl)cc2NC1C (stereo unspecified),79.4% (active),19.1,1.21,6.73,0.86,4.55,2.13,2,1.18,25.6 (inactive)
Cc1ncc([N+](=O)[O-])n1CCO,22.4% (inactive),-3.1,1.16,22.1,0.97,58.7,20.8,2,0.969,10.8 (inactive)
Cc1ccsc1/C=C/C1=NCCCN1C,–,26.5,0.99,-7.31,0.66,25.5,1.68,2,1.28,20.3 (inactive)
CCN(CC)CCNC(=O)COc1ccc(OC)cc1,–,62,1.13,-1.97,0.98,72.2,0.53,2,1.23,49.8 (inactive)
C[n+]1ccccc1/C=N/O,–,17.5,1.27,6.93,1.18,91.3,-3.95,2,1.54,5.75 (inactive)
NC(N)=NS(=O)(=O)c1ccc(N)cc1,–,-31.1,1.49,-3.67,1.37,93.6,5.91,2,1.54,11.5 (inactive)
Cn1c([N+](=O)[O-])cnc1COC(N)=O,–,-0.12,1.29,8.28,0.98,44.8,17,2,1.36,19.5 (inactive)
O=C1OC(c2ccc(O)cc2)(c2ccc(O)cc2)c2ccccc21,–,-3.42,1.29,8.67,4.22,70.1,-16.5,–,1.31,–
CCCCOC(=O)c1ccc(N)cc1,–,10.7,0.73,12.6,0.92,7.84,19.2,2,0.439,0.75 (inactive)
Cc1cccc(N(C)C(=S)Oc2ccc3ccccc3c2)c1,–,-3.4,-1.43,-1.37,0.96,57.4,-6.25,2,0.257,27.3 (inactive)
O=C(O)c1ccccc1OP(=O)(O)O,–,6.6,0.8,-8.86,1.13,61,-7.63,2,0.8,6.17 (inactive)
CS(=O)(=O)c1ccc([C@@H](O)[C@@H](CO)NC(=O)C(Cl)Cl)cc1,–,-7.88,0.79,-0.62,0.72,100,16.7,2,0.726,14.4 (inactive)
CCN(CC)CCOC(=O)C(c1ccccc1)c1ccccc1,–,11.6,0.88,8.76,1.09,66.7,15.8,2,0.888,11.2 (inactive)
Cc1cc(CC(=O)O)n(C)c1C(=O)c1ccc(Cl)cc1,–,-20.4,0.85,20.8,0.92,83.3,-4.24,2,0.565,3.5 (inactive)
COc1cc(NS(=O)(=O)c2ccc(N)cc2)ncn1,–,-4.01,1.09,33.1,0.96,88.9,2.45,2,1.2,3.67 (inactive)
Cn1c(=O)c2c(ncn2CC(O)CO)n(C)c1=O (stereo unspecified),–,-0.09,1.08,-16.2,1.19,21.9,0,1,1.31,34 (inactive)
O=C1c2ccccc2C(=O)C1c1ccccc1,–,16.8,0.9,2.74,0.89,3.03,6.38,2,0.588,8.58 (inactive)
CCN1CCCC(OC(=O)C(c2ccccc2)c2ccccc2)C1 (stereo unspecified),–,7.55,1.33,-11.5,1.06,23.6,7.33,1.5,1.15,12 (inactive)
CN(C)CCOC(=O)C(c1ccccc1)C1(O)CCCC1 (stereo unspecified),–,-1.25,1.17,-1.73,0.87,90.7,-0.32,2,1.32,12.5 (inactive)
CC(=O)N(O)CCCCCNC(=O)CCC(=O)N(O)CCCCCNC(=O)CCC(=O)N(O)CCCCCN,–,-1.64,0.93,-3.69,0.93,63.2,-8.52,2,1.05,4 (inactive)
